# PubChem BioAssay AID651658 (Broad Institute, 2012)
# Among all 340,000 compounds or so, about 5,100 (1.5%) were called active. Shown is part of a subset that was picked to be rich in actives. A number with no mark means an inactive call.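 The calls were made as follows: active = mean Tm shift, scaled 0 neutral to 100 positive control, at about 1.3% or above, every replicate too (limit read from the data); inconclusive = no clear call, values can overlap the other calls; inactive = the rest.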
# Target: Fibroblast growth factor 22 (Homo sapiens) (UniProt Q9HCT0)
# Assay: binders of human FGF22 protein, primary screen, FGF22 synaptogenesis inhibitor project, biophysical, thermal shift, single point (AID 651658)
# Settings: recombinant FGF22 thermal shift, SYPRO orange fluorescence; at 9.99 µM; stronger effect = higher value; percent of sucrose octasulfate shift, DMSO zero
# Fibroblast growth factor 22 (Homo sapiens), sequence (Q9HCT0 whole entry, looked up): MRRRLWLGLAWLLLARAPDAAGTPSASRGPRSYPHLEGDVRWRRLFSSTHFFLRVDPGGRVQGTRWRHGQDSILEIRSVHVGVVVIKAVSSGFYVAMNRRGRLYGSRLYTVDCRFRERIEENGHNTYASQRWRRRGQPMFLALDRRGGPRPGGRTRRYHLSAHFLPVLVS
row,Structure (SMILES),"activity (Tm shift, normalised)"
1,COc1ccccc1CNC(=O)C[C@H]1C[C@@H]2c3cc(NC(=O)c4ccc5c(c4)OCO5)ccc3O[C@@H]2[C@H](CO)O1,0.258%
2,CCC(=O)N1C[C@@H](C)[C@@H](OC)CN(C)C(=O)c2ccc(NC(=O)c3ccccc3)cc2OC[C@H]1C,-0.17%
3,CCCNC(=O)N1[C@H](C#N)[C@@H](c2ccccc2)[C@H]1CO,0.065%
4,CO[C@H]1CC[C@H]2CCN(C)C(=O)C[C@@H](c3ccccc3)CN(C)C(=O)c3cccc(C#N)c3OC[C@@H]1O2,0.156%
5,C[C@H](CO)N1C[C@H](C)[C@H](CN(C)S(=O)(=O)c2cccs2)Oc2c(NC(=O)Nc3ccc4c(c3)OCO4)cccc2C1=O,-0.125%
6,O=C1CC(c2ccccc2)C(=O)N2C(=O)CC(c3ccccc3)C(=O)N12 (centres undefined),-0.169%
7,CC(NC(=O)Nc1ccc2c(c1)OCO2)c1ccncc1 (centres undefined),0.039%
8,CCn1c(C(C)C)n[nH]c1=S,43.3% (active)
9,N#C[C@@H]1[C@@H](c2ccccc2)[C@@H](CO)N1C(=O)Cc1ccccc1,-0.224%
10,O=C(C1CCCCC1)N1CC2(C1)[C@H](c1ccccc1)[C@@H](CO)N2CCC(F)(F)F,-0.014%
11,COCC(=O)N1CC[C@H]2[C@H](CO)Nc3ccc(-c4ccc(C(=O)N(C)C)cc4)cc3[C@H]21,-0.374%
12,C[C@H](CO)N1C[C@H](C)[C@@H](CN(C)Cc2cccnc2)Oc2cc(C#CC3CC3)ccc2S1(=O)=O,-0.495%
13,COc1cccc(CNC(=O)c2n[nH]c3ccccc23)c1,0.239%
14,COc1ccc(-c2ccc([C@H]3[C@H]4CN(C(=O)c5ccc6c(c5)OCO6)CCCCN4[C@H]3CO)cc2)cc1,1.83% (active)
15,CCC1([N+](=O)[O-])COC(c2ccc(C(C)C)cc2)OC1 (centres undefined),0.068%
16,CCCNC(=O)N1CC2(CN(C(=O)c3cnccn3)C2)c2c([nH]c3cc(OC)ccc23)[C@@H]1CO,0.028%
17,CC(C)NC(=O)Nc1ccc2c(c1)C(=O)N([C@@H](C)CO)C[C@H](C)[C@@H](CN(C)Cc1ccc(C(=O)O)cc1)OCCCC[C@H](C)O2,0.548%
18,O=C(C[C@H]1CC[C@H]2[C@@H](COC[C@@H](O)CN2S(=O)(=O)c2cccc(Cl)c2)O1)NC1CCCC1,-0.093%
19,O=C(Nc1ccc(Cl)cc1)C1c2cccc[n+]2CC(=O)N1Cc1ccc2c(c1)OCO2 (centres undefined),-0.124%
20,C[C@@H]1CN([C@@H](C)CO)S(=O)(=O)c2ccc(-c3ccc(C#N)cc3)cc2O[C@H]1CN(C)Cc1ccccn1,-0.176%

row,Structure (SMILES),"activity (Tm shift, normalised)"
1,CC(NCC(=O)Nc1cc(Cl)cc(Cl)c1)c1ccccc1 (centres undefined),-0.134%
2,Cc1c(-c2ccccc2)n[nH]c1C(=O)N=Nc1c(O)[nH]c2ccccc12,0.025%
3,O=C1C=C(c2ccccc2)CCC1,43.9% (active)
4,COc1cc(C(=S)NCc2ccccc2)cc(Br)c1O,44.4% (active)
5,COc1ccc(S(=O)(=O)N(C)C[C@@H]2Oc3ccc(NC(=O)CCN4CCOCC4)cc3CC(=O)N([C@@H](C)CO)C[C@@H]2C)cc1,-0.109%
6,COC(=O)c1cccc(N(CC(=O)NCC2CCCO2)C(=O)CCC(=O)Nc2cc(C)on2)c1 (centres undefined),43% (active)
7,O=[N+]([O-])c1ccc(F)cc1Oc1nc(-c2cccnc2)nc2ccccc12,43.2% (active)
8,COC(=O)C1=C(C)N(C)C(=O)NC1c1ccc([N+](=O)[O-])o1 (centres undefined),43.8% (active)
9,C[C@H](CO)N1C[C@H](C)[C@@H](CN(C)C(=O)Nc2ccc3c(c2)OCO3)Oc2ccc(NS(=O)(=O)c3ccc(Cl)cc3)cc2C1=O,0.554%
10,Cc1cccc(S(=O)(=O)N2C[C@@H](O)COC[C@H]3O[C@H](CC(=O)Nc4ccc(-c5ccccc5)cc4)CC[C@@H]32)c1,1.98% (active)
11,CSc1ccccc1NC(=O)CN(C)CC(=O)Nc1cccc(Br)c1,-0.022%
12,COc1ccc(NC(=O)Nc2ccc3c(c2)[C@@H]2C[C@H](CC(=O)N4CCCCC4)O[C@H](CO)[C@@H]2O3)cc1,-0.385%
13,CC1CN(C(=O)COC(=O)c2cccc(NS(=O)(=O)c3ccccc3)c2)CC(C)O1 (centres undefined),43% (active)
14,COc1ccc(NC(=O)N(C)C[C@H]2OCCCC[C@H](C)Oc3ccc(NC(=O)c4ccncc4)cc3C(=O)N([C@H](C)CO)C[C@@H]2C)cc1,-0.473%
15,Cn1nc(C(F)(F)F)c(-c2ccc(F)cc2)c1NC(=O)CSCC(=O)O,-0.085%
16,CN1c2ccc(-c3ccccc3F)cc2[C@@H]2[C@@H](CCN2C(=O)CN2CCOCC2)[C@H]1CO,-0.099%
17,CCN(CC)C(=O)C(=O)Nc1cccc(Br)c1,43.2% (active)
18,C[C@@H]1CN([C@@H](C)CO)C(=O)Cc2cc(NC(=O)Cc3cn(C)c4ccccc34)ccc2O[C@H]1CN(C)Cc1ccc(C(=O)O)cc1,0.077%
19,O=C(CCC(=O)c1cccs1)Nc1nc2ccccc2s1,0.414%
